{"source": "ChEMBL document CHEMBL4888484", "about": "“Replenishing the malaria drug discovery pipeline: Screening and hit evaluation of the MMV Hit Generation Library 1 (HGL1) against asexual blood stage Plasmodium falciparum ,using a nano luciferase reporter read-out” (2022)", "note": "Hit rate of the full screen: of about 4,800 compounds, about 410 (8.5%) showed an effect of 50% or more. The entries come from a sample that favours strong results as a whole."}
{"tested_on": "Plasmodium falciparum", "assay": "Confirmatory screen in NF54 pLDH assay, in single point, at 2uM, 72h", "format": "functional, Erythrocyte", "conditions": "timepoint 72 hour", "units": {"% Inhibition": "%"}}
{"smiles": "CCOC(=O)[C@@H](NC(=O)Nc1ccccc1C(F)(F)F)C(F)(F)F", "% Inhibition": 11}
{"smiles": "CON(C)C[C@H](O)Cn1cc(Nc2ncnc3cc(F)ccc23)cn1", "% Inhibition": 5}
{"smiles": "Cn1cc(-c2ccc(Cl)cc2)c2ncn(CC(=O)Nc3cccc(Cl)c3)c(=O)c21", "% Inhibition": -1}
{"smiles": "Cc1nn(C)c(C)c1-c1cc(C(=O)Nc2cc(F)ccc2F)c2c(C)nn(C)c2n1", "% Inhibition": 2}
{"smiles": "Cn1cc(-c2ccc(F)cc2)c2nc[nH]c(=O)c21", "% Inhibition": 10}
{"smiles": "Cc1cnc(C2CCC2)n1CCNS(=O)(=O)c1ccccc1", "% Inhibition": 2}
{"smiles": "Cc1nonc1NC(=O)CCCC1CCCC1", "% Inhibition": 8}
{"smiles": "O=S(=O)(NCc1ccc(C(F)(F)F)nc1N1CCC(C(F)(F)F)CC1)C(F)(F)F", "% Inhibition": 8}
{"smiles": "CCOc1ccc(C/C(=C/N)c2nc(-c3ccc(Cl)cc3)cs2)cc1", "% Inhibition": 15}
{"smiles": "O=C(CN1C(=O)C[C@H](Cc2ccc(F)cc2)C1=O)N1CCNC1=O", "% Inhibition": 9}
{"smiles": "Cc1nn(CC2(O)CCCCC2)c(=O)c(C#N)c1C", "% Inhibition": -10}
{"smiles": "O=C(CN1CCN(Cc2ccc(F)cc2)C1=O)NC1CCCCCCC1", "% Inhibition": 0}
{"smiles": "CC(O)CC(C)(C)CNC1CCCc2occc21", "note": "(centres undefined)", "% Inhibition": -9}
{"smiles": "CC(C)c1c2cc3c(cc2nn1-c1ccccc1)OCCO3", "% Inhibition": -11}
{"smiles": "COc1ccc(C(O)CN2CCC(c3ccccc3)C2)cc1F", "note": "(centres undefined)", "% Inhibition": 9}
{"smiles": "Cc1ccc(NC(=O)COC(=O)c2nccc3ccccc23)cc1", "% Inhibition": 11}
{"smiles": "Cc1ccc(C(=O)N(Cc2cccc(F)c2)c2ccc(CC(=O)N[C@@H](C)c3ccccc3)cc2)cc1", "% Inhibition": 89}
{"smiles": "CCCn1nc(-n2cnnc2)c(NS(=O)(=O)c2ccc(Br)cc2)c1C", "% Inhibition": 11}
{"smiles": "CNC[C@H]1CCCN1C(=O)c1ccc(-c2noc(C(F)(F)F)n2)cc1", "% Inhibition": 12}
{"smiles": "CC1(C)OCc2cc(CNc3ccc4oc(=O)[nH]c4c3)ccc2O1", "% Inhibition": 100}
{"smiles": "CCCOc1ccc(Nc2cc(C)nc3ccc(Cl)cc23)cc1", "% Inhibition": 63}
{"smiles": "Cc1nn(C)c(NC(=O)Nc2cccc(Cl)c2)c1C1=CCCCC1", "% Inhibition": -9}
{"smiles": "CC(C)c1ccc(Oc2cnn(-c3cccc(Cl)c3)c(=O)c2Nc2cccc(C(=O)NC3CC3)c2)cc1", "% Inhibition": 54}
{"smiles": "CCc1cc(C(=O)N2CCC[C@H](C)C2)c2c(C3CC3)nn(-c3ccccc3)c2n1", "% Inhibition": 4}
{"smiles": "CN(CC(=O)Nc1ccccc1C(F)(F)F)C1CNC1", "% Inhibition": 8}
{"smiles": "Cn1ccc(NC(=O)c2cccc3ccccc23)n1", "% Inhibition": 4}
{"smiles": "CC(C)(C)NC(=O)C1CCN(C[C@@H]2CC=CCC2)CC1", "% Inhibition": 10}
{"smiles": "Cc1ccc(Nc2c(-c3cc4ccccc4cc3O)nc3ncccn23)cc1", "% Inhibition": 6}
{"smiles": "Clc1ccccc1COc1ccc(CNC2CCCCC2)cc1", "% Inhibition": 7}
{"smiles": "CCn1ncc(C(=O)n2nc(C)cc2C)c1C", "% Inhibition": 10}
{"smiles": "O=C(Nc1ccc(F)cc1)c1c(-c2ccc(Cl)cc2)nc2n1CCS2(=O)=O", "% Inhibition": -4}
{"smiles": "CCC(CC)C(=O)Nc1cccc(Cl)c1C", "% Inhibition": 4}
{"smiles": "O=C(Nc1ccc2c(c1)c1cc(Br)ccc1n2Cc1ccccc1)c1ccccc1", "% Inhibition": 6}
{"smiles": "O=C(Nc1ccccc1-n1ccnc1)c1cnccn1", "% Inhibition": -7}
{"smiles": "Cc1ccnc(CNC(=O)N[C@H]2CCc3ccc(F)cc32)c1", "% Inhibition": -12}
{"smiles": "O=c1[nH]c(=O)n(Cc2nc(-c3ccco3)no2)cc1Cl", "% Inhibition": 3}
{"smiles": "Cc1noc(C)c1CN1C[C@@H]2Oc3cc(F)ccc3C(=O)N(C)[C@@H]2C1", "% Inhibition": 97}
{"smiles": "Oc1nc(N2CCOC3(CCCC3)C2)ncc1F", "% Inhibition": 53}
{"smiles": "O=S(=O)(Nc1nncs1)c1cccs1", "% Inhibition": -10}
{"smiles": "CO/C(=N/C(=O)c1cccc(OC)c1)N[C@H]1CCCc2ccccc21", "% Inhibition": -9}
{"smiles": "Cc1ccc(CN2C(=O)NC3(CCCCC3C)C2=O)c(OCC2CCOC2)c1", "note": "(centres undefined)", "% Inhibition": 6}
{"smiles": "CCCN1C(=O)c2ccccc2N2C(=O)CC[C@@]12C(=O)Nc1ccc(OC)cc1", "% Inhibition": 92}
{"smiles": "CN(C(=O)c1n[nH]c2c1CCC2)[C@H]1CCCc2c1cnn2C", "% Inhibition": -4}
{"smiles": "Cc1noc(C)c1CN1CCCN(C(=O)c2n[nH]c3ccccc23)CC1", "% Inhibition": 7}
{"smiles": "O=C(CNC(=O)COc1ccccc1)NCC1(O)CCCCCC1", "% Inhibition": 6}
{"smiles": "COc1ccc(-c2cnn3c(-c4ccccn4)ccnc23)cc1OC", "% Inhibition": 4}
{"smiles": "Cc1ccc(-c2ccc(CN(CC(=O)NCC(=O)O)C(C)C)s2)cc1", "% Inhibition": 13}
{"smiles": "Nc1nc(N2CCN(c3ccc(F)c(Cl)c3)CC2)cc([C@H]2C[C@@H](N)C2)n1", "% Inhibition": 34}
{"smiles": "O=C(c1cc2nc(-c3ccc(Cl)c(Cl)c3)cc(C(F)(F)F)n2n1)N1CCN(c2ccccc2)CC1", "% Inhibition": -7}
{"smiles": "Fc1ccc(COc2cccc(CNCCN3CCOCC3)c2)cc1", "% Inhibition": -3}
{"smiles": "CCOc1ccc(-n2c(CN3CCN(C(=O)c4ccco4)CC3)nc3ccccc3c2=O)cc1", "% Inhibition": 14}
{"smiles": "OC[C@H]1CCc2nnc(C(F)F)n2C1", "% Inhibition": 11}
{"smiles": "Cc1ccnc2nc(C(=O)N(CC3CC3)CC(F)(F)F)nn12", "% Inhibition": 10}
{"smiles": "CCC1(CC)CCC(NC(=O)[C@@H]2CCCCC(=O)N2)CC1", "% Inhibition": -14}
{"smiles": "O=C(CN1C[C@@H](c2ccccc2)Oc2ccccc2C1=O)Nc1ccccc1", "% Inhibition": -14}
{"smiles": "COCc1nsc(N2CCC(c3c(F)cccc3F)CC2)n1", "% Inhibition": 7}
{"smiles": "CC1(C)Oc2ccc(NC(=O)COc3ccccc3)cc2NC1=O", "% Inhibition": 12}
{"smiles": "CCCN(CC(=O)N(Cc1ccccc1)Cc1ccc(C)o1)C(=O)c1ccco1", "% Inhibition": -5}
{"smiles": "CC[C@H]1C[C@@H]1CNC(=O)c1cccc(NC(=O)c2ccco2)c1", "% Inhibition": -2}
{"smiles": "Cc1sc2ncnc(N3CCCCC3)c2c1C(=O)NCc1cccc(Cl)c1", "% Inhibition": 10}
{"smiles": "CC(=O)c1cccc(NC(=O)[C@@]23CCC(=O)N2c2ccccc2C(=O)N3C)c1", "% Inhibition": 88}
{"smiles": "COc1ccc(-c2c(C(F)(F)F)n[nH]c2-c2ccc(OCc3ccccc3F)cc2O)cc1", "% Inhibition": 91}
{"smiles": "Cc1ccc2c(c1)N(C(=O)c1c[nH]c(C)cc1=O)CCC2", "% Inhibition": -3}
{"smiles": "Cc1nnc(-c2ccc3ccn(CC(=O)Nc4ccc(F)c(Cl)c4)c3c2)o1", "% Inhibition": 96}
{"smiles": "O=C(O)Cc1cccc(NC(=O)C2C3Cc4ccccc4C32)c1", "note": "(centres undefined)", "% Inhibition": 2}
{"smiles": "COc1cc(C)c2[nH]c3c(c(=O)c2c1)CN(CC(=O)Nc1ccc(F)c(C)c1)CC3", "% Inhibition": 17}
{"smiles": "COc1ccc(CNc2nc(-c3nnc(-c4ccccc4)o3)nc3ccccc23)cc1", "% Inhibition": -3}
{"smiles": "CCCc1nnc(N(Cn2nnc3ccccc32)C(=O)CN2CCOCC2)s1", "% Inhibition": 2}
{"smiles": "CC(=O)N(C)CC(=O)Nc1ccccc1NCC1CCCCC1", "% Inhibition": 12}
{"smiles": "O=C(O)c1cc(-c2ccc3c(c2)OCCO3)nc2c(Br)cc(Br)cc12", "% Inhibition": 3}
{"smiles": "Cc1cnc(CC[C@H]2CCCN2C(=O)CCCc2ccccc2)n1C", "% Inhibition": 10}
{"smiles": "Cc1cc(C(=O)NCCCS(N)(=O)=O)c(Cl)cc1F", "% Inhibition": -7}
{"smiles": "CCS(=O)(=O)Nc1ccc(Br)cc1Cl", "% Inhibition": -1}
{"smiles": "CCC(=O)O[C@@]1(c2ccc(C3CC3)cc2)CCCN(Cc2ccccc2)C1", "% Inhibition": -1}
{"smiles": "Cc1cc(=O)[nH]c(-n2nc(C3CC3)cc2NC(=O)c2ccc(C(C)(C)C)cc2)n1", "% Inhibition": 52}
{"smiles": "COc1cccc(-c2nn(-c3nc(-c4ccccc4)cc(C(F)(F)F)n3)c(-c3cccc(OC)c3)c2Cl)c1", "% Inhibition": 35}
{"smiles": "CCn1nc(C)c(CN(C)S(=O)(=O)c2ccc(N3CCCC3=O)cc2)c1C", "% Inhibition": -1}
{"smiles": "CC(=O)Nc1ccc(-c2cn3c4ccccc4ccc3[n+]2C)cc1", "% Inhibition": 67}
{"smiles": "COc1ccc(-c2nnc(COc3ccc(-c4ccccc4)cc3)s2)cc1", "% Inhibition": -10}
{"smiles": "CN1c2ccccc2C(=O)N[C@@H]1c1ccccc1OCc1ccccc1", "% Inhibition": -4}
{"smiles": "N#Cc1cccc(CNCC2(N3CCOCC3)CCCCC2)c1", "% Inhibition": -4}
{"smiles": "CCCc1noc([C@H]2CC(=O)N(c3ccccc3C)C2)n1", "% Inhibition": 8}
{"smiles": "c1ccc(CNc2ncnc3c2cnn3-c2ccccn2)cc1", "% Inhibition": 7}
{"smiles": "Cc1ccc(S(=O)(=O)Cc2nc3cc(C)c(C)cc3[nH]c2=O)cc1", "% Inhibition": 2}
{"smiles": "CC1(C)Cc2nc3ccccc3c(NCc3ccccc3)c2[C@@H](O)C1", "% Inhibition": 54}
{"smiles": "Nc1ccccc1-c1nc(Nc2ncccn2)n[nH]1", "% Inhibition": 7}
{"smiles": "COc1ccc(N2CCN(Cc3cc(-c4ccc(Cl)cc4)no3)CC2)cc1", "% Inhibition": -19}
{"smiles": "COc1ccc(-n2nc(C(=O)N3CCOCC3)c(=O)cc2OC)cc1", "% Inhibition": 3}
{"smiles": "Cc1ccc(N2C(=O)CN(CC(C)C)[C@H]3CS(=O)(=O)C[C@H]32)cc1", "% Inhibition": 14}
{"smiles": "O=C(C[C@H]1CCCN1c1ccnc(C2CC2)n1)c1ccco1", "% Inhibition": 12}
{"smiles": "CC(=O)NC1CN(C(=O)Nc2ccc(C(C)C)c(F)c2)C1", "% Inhibition": -11}
{"smiles": "Cc1ccc(C(=O)C[n+]2cc(-c3ccc(Br)cc3)n(C)c2N)cc1", "% Inhibition": -16}
{"smiles": "O=C(c1ccc2ccccc2c1)N1CCC[C@H]1c1nc2ccccc2s1", "% Inhibition": 11}
{"smiles": "c1ccc(-c2c[nH]c([C@H]3CCCN(c4ncnc5[nH]ncc45)C3)n2)cc1", "% Inhibition": -7}
{"smiles": "CCCCC(=O)N1CCc2[nH]nc(C(=O)NCCc3ccc(OC)cc3)c2C1", "% Inhibition": 2}
{"smiles": "CCNS(=O)(=O)c1cc(C)ccc1C", "% Inhibition": 8}
{"smiles": "CN1CCC(n2ncc3[nH]c(-c4ccc(C(F)(F)F)cc4)nc32)CC1", "% Inhibition": 99}
{"smiles": "O=C(N[C@H]1CCCc2occc21)c1ccco1", "% Inhibition": 7}
{"smiles": "c1coc([C@H](CNC2CCCC2)N2CCCC2)c1", "% Inhibition": -12}
{"smiles": "O=C(c1csc(C(=O)N2CCCC2)n1)N1CCN(Cc2ccccc2)CC1", "% Inhibition": -4}
{"smiles": "CN(C)c1nccc(NC[C@H](N)c2ccccc2)n1", "% Inhibition": -12}
{"smiles": "O=C(Cc1ccccc1)Nc1c2c(nc3c1CCC3)CCCC2", "% Inhibition": 8}
{"smiles": "Cc1cccc(C)c1OCC(C)NC(=O)N1CCCC(CS(C)(=O)=O)C1", "note": "(centres undefined)", "% Inhibition": -20}
{"smiles": "Cc1cc(C(=O)N[C@H]2CCS(=O)(=O)C2)nc(N(C)C)n1", "% Inhibition": 2}
